This is a sample that favours compounds with a hit; in the whole collection about 2.1% have one here.
NFkB SMM – binds human NF-kappa-B p105 on microarray. P19838. Small molecule microarray, anti-His fluorescence binding. calls only. actives 1.3% (n = 17,000);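 active = spot fluorescence over background significantly raised, with a chance value under 7% in all four replicate spots of the compound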;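 also: probe protein is his-tagged human p50 processed subunit at 1 µg/ml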
STAT3 SMM – binders of human STAT3. P40763. Small molecule microarray, His-STAT3 binding, anti-His fluorescence. calls only. actives 0.2% (n = 17,000). AID 624138;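 active = compounds whose four printed spots each show fluorescence over background unusually high for their array block, chance value under 7%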
c-Myc SMM – binds human c-Myc on microarray; actives 1.5% (n = 17,000); calls only; small molecule microarray, His-c-Myc binding, anti-His fluorescence; P01106;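 active = spot fluorescence over background with P-value below 7% in all four replicate spots, showing protein binding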
Target sequence (P01106 whole entry, looked up): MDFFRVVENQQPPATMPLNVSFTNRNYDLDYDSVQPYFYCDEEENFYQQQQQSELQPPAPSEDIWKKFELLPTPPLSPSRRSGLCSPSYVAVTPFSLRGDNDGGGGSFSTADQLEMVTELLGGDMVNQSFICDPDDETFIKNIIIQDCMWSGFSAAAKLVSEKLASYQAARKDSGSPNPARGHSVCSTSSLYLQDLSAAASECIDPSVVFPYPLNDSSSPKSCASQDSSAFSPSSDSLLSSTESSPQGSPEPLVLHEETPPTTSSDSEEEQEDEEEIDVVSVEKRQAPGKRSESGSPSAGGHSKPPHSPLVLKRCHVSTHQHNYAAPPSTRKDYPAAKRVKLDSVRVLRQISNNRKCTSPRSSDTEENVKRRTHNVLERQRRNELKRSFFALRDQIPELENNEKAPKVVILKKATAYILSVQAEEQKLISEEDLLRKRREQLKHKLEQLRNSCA
mut p53 SMM – binders of human mutant p53; small molecule microarray binding, anti-GST fluorescence; AID 624136; actives 0.4% (n = 17,000); calls only;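 active = compounds whose four printed spots each glow above background more than chance allows, each with a p-value under 7%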
Calls only; – = inactive; + = active, no number.

SMILES	NFkB SMM	STAT3 SMM	c-Myc SMM	mut p53 SMM
COc1ccc(C(=O)Nc2ccccc2C(=O)NC(C(=O)O)C(C)C)cc1 (configuration not stated)	–	–	+	–
Cc1nc(SCC(=O)Nc2ccc(F)cc2)nc2c1CCCC2	–	–	–	–
C[C@@H]1CN([C@@H](C)CO)C(=O)c2cc(NC(=O)CCC(F)(F)F)ccc2O[C@@H](C)CCCCO[C@H]1CN(C)C(=O)CCC(F)(F)F	+	–	–	–
O=C(O)CCNC(=O)c1cncc(Br)c1	–	–	+	–
CNC(=O)CN(C)S(=O)(=O)c1ccc(OC)c(C)c1	–	–	–	–
COc1cc(OC)c(OC)cc1CN1CCN(Cc2ccccn2)CC1	–	–	+	–
C=CCOC(=O)[C@H]1[C@@H]2C(=O)O[C@@H](c3ccccc3)[C@@H](c3ccccc3)N2[C@@H](c2ccc(OCCOC(=O)[C@@H]3C[C@@H]4C(=O)N5CCC[C@H]5C(=O)N4[C@@H]3c3cccc(OCCO)c3)cc2)[C@]12C(=O)Nc1ccccc12	–	–	–	–
COC(=O)C(CC#Cc1ccc2c(c1)[C@]1(C(=O)N2)[C@H](C(=O)N2CCCCCCC2)[C@H]2C(=O)O[C@H](c3ccccc3)[C@H](c3ccccc3)N2[C@@H]1c1ccccc1OCCO)C(=O)OC	+	–	–	–
CCOC(=O)Cc1cc(=O)[nH]c(Nc2nc3ccccc3o2)n1	–	–	–	+
N#Cc1c(NC(=S)NC(=O)c2cncc(Br)c2)sc2c1CCCC2	–	–	–	–
O=C1NC(=O)c2cc(Nc3ccc(F)cc3)c(Nc3ccc(F)cc3)cc21	–	–	–	+
Cc1cc(S(=O)(=O)NC2CCCCC2)ccc1OCC(=O)O	–	–	+	–
COc1c(C=O)c(O)cc2c1C(=O)c1ccccc1C2=O	–	–	+	–
CC(C)CC(NS(=O)(=O)c1cccc2nsnc12)C(=O)O (configuration not stated)	+	–	+	–
COc1ccc(S(=O)(=O)N(C)C[C@@H]2Oc3ccc(NC(=O)Nc4ccc(C(F)(F)F)cc4)cc3CC(=O)N([C@@H](C)CO)C[C@H]2C)cc1	–	–	–	–
CC(C)NC(=O)N(C)C[C@H]1OCCCC[C@H](C)Oc2ccc(NC(=O)c3ccncc3)cc2C(=O)N([C@H](C)CO)C[C@@H]1C	+	–	–	–
CC(C)NC(=O)N(C)C[C@@H]1OCCCC[C@@H](C)Oc2ccc(NC(=O)c3ccncc3)cc2C(=O)N([C@H](C)CO)C[C@H]1C	+	–	+	–
CSc1ccccc1NC(=O)CN(c1ccc(C)c(Cl)c1)S(C)(=O)=O	–	–	–	–
C[C@@H]1CN([C@@H](C)CO)C(=O)c2cccc(NC(=O)C3CCOCC3)c2O[C@H]1CN(C)Cc1ccc(Cl)c(Cl)c1	–	–	+	–
C[C@H](CO)N1C[C@H](C)[C@@H](CN(C)S(C)(=O)=O)OCCCC[C@H](C)Oc2ccc(NC(=O)c3ccncc3)cc2C1=O	–	–	–	–
C=CCOC(=O)[C@H]1[C@@H]2C(=O)O[C@@H](c3ccccc3)[C@@H](c3ccccc3)N2[C@@H](c2ccc(OCCOC(=O)[C@@H]3C[C@@H]4C(=O)N5CCC[C@H]5C(=O)N4[C@@H]3c3cccc(OCCO)c3)cc2)[C@]12C(=O)Nc1ccc(I)cc12	+	–	–	–
CC1OC(OCC2OC(OCC3(C)C(O)CCC4(C)C3CCC3(C)C4CCC4C5=CC(C)(C)CCC5(C(=O)O)CCC43C)C(O)C(O)C2O)C(O)C(O)C1O (configuration not stated)	+	–	+	–
CC(=O)C1=C(C)N(CC2CCCO2)C(=O)C1(NC(=O)c1ccc(C(C)(C)C)cc1)C(F)(F)F (configuration not stated)	–	–	–	–
Cc1nn(C(=O)Cn2cc([N+](=O)[O-])cn2)c(C)c1Br	–	–	+	–
CC(C)NCc1ccccc1OCC(N)=O	–	–	–	–
SMILES	NFkB SMM	STAT3 SMM	c-Myc SMM	mut p53 SMM
Cc1cccc(NC(=O)CCC(=O)O)c1	–	–	+	–
CC(=O)Cc1ccccc1OCC(=O)O	+	–	+	–
COc1ccc(CO[C@H]2O[C@H](CO)[C@@H](O)[C@H](O)[C@H]2NC(C)=O)c2cc(C)oc12	–	–	–	–
CC#CC#C/C=C1\C=CC2(OC=CC2OC(=O)C=C(C)C)O1 (configuration not stated)	–	–	–	–
CO[C@H]1/C=C\O[C@@]2(C)Oc3c(C)c(O)c4c(O)c(c(/C=N\N5CCN(C)CC5)c(O)c4c3C2=O)NC(=O)/C(C)=C\C=C/C(C)[C@H](O)[C@@H](C)[C@@H](O)[C@@H](C)[C@@H](OC(C)=O)[C@@H]1C (some centres not stated)	+	–	–	–
CC(C(=O)Nc1cc(Cl)ccc1O)N1C(=O)c2ccccc2C1=O (configuration not stated)	–	–	–	–
CCn1nccc1C(=O)Nc1nc2ccccc2n1CCN1CCCCC1	–	–	+	–
C/C=C(\C)C(=O)OC1CCC(=O)OC1/C=C/C(O)C(C)O (configuration not stated)	–	–	–	–
CCCC(NS(=O)(=O)c1ccc(C)cc1)C(=O)O (configuration not stated)	–	–	+	–
C=CC(C)(C)[C@@]12CC(=O)C(=O)N3/C(=C/c4cnc[nH]4)C(=O)N[C@]31N(OC)c1ccccc12	–	–	–	–
CCn1c(SCC(=O)Nc2c(Cl)cc(Cl)cc2Cl)nnc1-c1ccccc1Cl	–	–	–	–
C[C@H](CO)N1C[C@H](C)[C@H](CN(C)S(=O)(=O)c2cccs2)OCCCC[C@H](C)Oc2ccc(NC(=O)c3ccncc3)cc2C1=O	+	–	–	–
Cc1cccnc1NC(=S)NC(=O)c1cncc(Br)c1	–	–	+	–
COc1cc(O)c2c(c1)O[C@H](c1ccc(O)c(O)c1)[C@@H](OC(C)=O)C2=O	–	–	–	–
C[C@@H]1CN([C@@H](C)CO)C(=O)c2cc(NC(=O)c3ccncc3)ccc2O[C@@H](C)CCCCO[C@H]1CN(C)C(=O)CCC(F)(F)F	–	–	–	–
COc1ccccc1NC(=O)c1ccccc1NC(=O)CCc1ccccc1	–	–	–	–
O=C1O[C@@H](c2ccccc2)[C@@H](c2ccccc2)N2[C@@H](c3ccc(O)cc3)[C@]3(C(=O)Nc4ccc(C#CC5(O)CCCCCC5)cc43)[C@@H](C(=O)N3CCCCCCC3)[C@H]12	–	+	–	–
